# Reference: PubChem BioAssay (NCI)
# About 83,000 compounds went through this panel and 20% of them were active in at least one assay; those are over-represented in the sample as a whole.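 Note: values are percent growth. 100 is the growth of untreated cells, values between 100 and 0 indicate rising inhibition; between -100 and 0 indicates cell death.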 A number with no mark means an inactive call. Activity calls are given as the source filed them. Rule for the calls: active = growth percent below 10; inactive = the rest.
# System: ACHN renal
# Assay: NCI-60 one-dose screen, 48 h (100 = growth as untreated, 0 = no growth, -100 = all killed)
# Conditions: 10 µM unless noted
row,Compound,growth
1,CCOc1ccc(NC(=O)Nc2cc(C(C)C)ccc2C)cc1,20.6%
2,NS(=O)(=O)c1ccc(-n2nc(-c3ccc(Cl)cc3)ccc2=O)cc1,101%
3,COC(OC)C1(c2ccccc2)NC(=O)NC1=O (stereo not drawn),108%
4,CC1=C[S+](c2ccccc2)c2cccc3cc4ccccc4c1c23 (stereo not drawn),15.3%
5,O=C(Nc1ccccc1F)Nc1ccccc1Cl,90.8%
6,O=C(C[n+]1ccccc1Cl)c1ccc2c(c1)CCCC2,105%
7,COc1cc(-c2nc3sc(C)cn3c2/C=C2\C(=O)Nc3ccccc32)c(Br)c(OC)c1OC,57%
8,CC1(C)N=C(N)N=C(N)N1c1cccc(CCCCc2ccccc2)c1,33%
9,COc1ccc(/C=C2\CS(=O)(=O)C/C(=C\c3ccc(OC)cc3)C2=O)cc1,-51% (active)
10,CN1CCN(CC(O)COc2c(Br)c(Br)c(Br)c3c2OC(C)(C)C3)CC1 (stereo not drawn),77.9%
11,CC1(C)N=C(N)N=C(N)N1c1ccc(OCC(=O)Nc2ccccc2)c(Cl)c1,103%
12,COc1ccc2c(c1)nnc1c3cccnc3[nH]c21,-10.2% (active)
13,CC(=O)N[C@@H](CNC(=O)c1cc(NC(=O)c2cc(NC(=O)c3cc(NC(=O)c4nccn4C)cn3C)cn2C)cn1C)CC(=O)Nc1cn(C)c(C(=O)Nc2cc(C(=O)Nc3cc(C(=O)Nc4cc(C(=O)NCCCN(C)CCCNC(=O)c5cccc(C(=O)O)c5)n(C)c4)n(C)c3)n(C)c2)n1,75.1%
14,Nc1ccc(S(=O)(=O)Nc2cc(I)cc(I)c2)cc1,120%
15,Nc1nc2ccc(CNc3ccc(C(=O)NC(CC(=O)O)C(=O)O)cc3)cc2c(=O)[nH]1 (stereo not drawn),33.1%
16,Cc1cn(C2CC(F)C(CO)O2)c(=O)[nH]c1=O (stereo not drawn),83.7%
17,CN(C)C(=O)Nc1nc2cc(Cl)c(Cl)cc2[nH]1,52.6%
18,Cc1cccc(NC(=O)CCc2ccc(N3C(N)=NC(N)=NC3(C)C)cc2)c1,101%
19,COc1cc(/C=C/C(=O)c2c(C)[n+]([O-])c3ccccc3[n+]2[O-])ccc1O,95.4%

row,Compound,growth
1,CCC1CN2C(=N1)c1ccccc1-c1cc(Cl)ccc12 (stereo not drawn),2.38% (active)
2,CC(C(C(=O)N1CCCCC1)N1CCCCC1)N1CCCCC1 (stereo not drawn),116%
3,NC(CSC(c1ccccc1)(c1ccccc1)c1ccc(F)cc1)C(=O)O (stereo not drawn),56.8%
4,CS(=O)(=O)OCC(COS(C)(=O)=O)C(c1ccccc1)c1ccccc1,107%
5,S=c1ssnc1-c1ccccn1,15.4%
6,O=C(Cn1c2ccccc2c2ccncc21)N/N=C/c1cc(O)c(O)c(O)c1,108%
7,CN(C)c1ccc(/C=N/N=C(N)N)cc1,98.5%
8,Cc1cc2c(cc1C)N(C(=O)CCl)CCN2C(=O)CCl,-81.6% (active)
9,O=C(O)c1cc2ccccc2cc1Nc1ccccc1,98.8%
10,O=C(Nc1ccccc1Cl)c1c[nH]c(=O)c(-c2ccc(N3CCCOC4(CC4)C3)cc2)c1,72.2%
11,Clc1ccc2c(c1)nnn1c3ncccc3c(Br)c21,78.4%
12,Cc1nssc1=S,109%
13,FC(F)(F)c1cn(CC2CNC2)c2ncnc(Cl)c12,104%
14,CN1CCN(Cn2nc(-c3cc(Cl)cc(Cl)c3Cl)n(/N=C/c3ccc(Cl)cc3)c2=S)CC1,100%
15,NC(N)=N/N=C/c1ccc([N+](=O)[O-])cc1,106%
16,CC1=C2C(=C[C@@](C)(CO)[C@@H]2OC(=O)N(C)CCN(C)C(=O)OC(C)(C)C)C(=O)[C@](C)(O)C12CC2,-52.5% (active)
17,Nc1nc(=S)ss1,109%
18,COC(=O)c1oc2c(C(C)=O)c(OCCN3CCCCC3)ccc2c1C,108%
19,Cc1cc[n+](CCCC[n+]2ccc(C)cc2)cc1,104%
